Measurements from PubChem BioAssay (Tox21).
Several values for one entry are separate records, joined by “and”; a condition that tells them apart may be missing. Equal entries are not always repeated. Inconclusive results are not listed. A call without a number means that no potency is given here. Some compounds were tested as several samples or in several runs, with calls that do not always agree. Activity calls are given as the source filed them. Unless noted, calls come from the whole dose curve; as a rule, active = well fitted curve in the direction sought with a large enough effect in the repeat runs; inconclusive = weak or mixed curves; inactive = no such curve, though single readings can be large; an effect the other way counts as inactive or inconclusive.

What was measured:
[1] = qHTS assay to identify small molecule antagonists of the estrogen related receptor (ERR) signaling pathway from Tox21 library - cell viability counter screen (AID 1224834); note: nearly all actives have a fitted effect of over 30% in size; note: potency is the fitted concentration of half-maximal effect
Outline: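 In this quantitative HTS format, ERR cells receive compounds in DMSO and are incubated for 17.5 h at 37 C. Live-cell protease activity is then detected with CellTiter-Fluor.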

[2] = target: Luciferin 4-monooxygenase (Photinus pyralis) (UniProt P08659); test: qHTS assay to identify small molecule inhibitors of firefly luciferase (AID 1224835); note: nearly all actives have a fitted effect of over 25% in size; note: potency is the fitted concentration of half-maximal effect
Sequence of Luciferin 4-monooxygenase (Photinus pyralis) (P08659 whole entry, looked up): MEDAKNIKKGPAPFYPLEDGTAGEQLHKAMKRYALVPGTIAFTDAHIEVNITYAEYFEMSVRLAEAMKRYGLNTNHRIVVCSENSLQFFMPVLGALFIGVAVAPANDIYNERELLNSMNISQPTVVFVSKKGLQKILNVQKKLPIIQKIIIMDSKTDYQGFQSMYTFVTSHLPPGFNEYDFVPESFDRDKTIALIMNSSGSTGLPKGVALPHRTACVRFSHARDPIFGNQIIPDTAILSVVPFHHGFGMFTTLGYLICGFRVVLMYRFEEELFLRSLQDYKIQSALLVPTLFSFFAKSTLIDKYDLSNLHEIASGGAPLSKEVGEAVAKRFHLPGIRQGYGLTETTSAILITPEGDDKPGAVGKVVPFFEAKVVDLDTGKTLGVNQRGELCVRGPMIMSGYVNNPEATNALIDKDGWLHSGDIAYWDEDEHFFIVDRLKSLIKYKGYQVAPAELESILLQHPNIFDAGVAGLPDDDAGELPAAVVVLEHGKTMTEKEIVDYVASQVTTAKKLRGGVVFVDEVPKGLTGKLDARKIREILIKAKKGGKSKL
Outline: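 Inhibition of purified Photinus luciferase is measured by luminescence. Substrate levels (D-luciferin, ATP) sit at their KM values. Each compound is tested in a concentration series.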

[3] = qHTS assay to identify small molecule agonists of the constitutive androstane receptor (CAR) signaling pathway - cell viability counter screen (AID 1224836); note: nearly all actives have a fitted effect of over 45% in size; note: potency is the fitted concentration of half-maximal effect
Outline: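 HepG2 cells stably carrying hCAR and a CYP2B6-2.2kb reporter; 15-concentration compounds plus PK11195 (final 0.75 uM), 23 hr at 37 C/5% CO2. Viability read by CellTiter-Fluor fluorescence.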

[4] = qHTS assay to identify small molecule antagonists of the constitutive androstane receptor (CAR) signaling pathway - cell viability counter screen (AID 1224837); note: nearly all actives have a fitted effect of over 45% in size; note: potency is the fitted concentration of half-maximal effect
Outline: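 In quantitative HTS format, compounds at 15 concentrations were applied to HepG2 cells double-transfected with hCAR and CYP2B6-2.2kb under 50 nM CITCO stimulation; live-cell protease activity was read after 23 hr via CellTiter-Fluor.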

[5] = target: Nuclear receptor subfamily 1 group I member 3 (Homo sapiens) (UniProt Q14994); test: qHTS assay to identify small molecule antagonists of the constitutive androstane receptor (CAR) signaling pathway (AID 1224838); note: nearly all actives have a fitted effect of over 40% in size; note: potency is the fitted concentration of half-maximal effect
Sequence of Nuclear receptor subfamily 1 group I member 3 (Homo sapiens) (Q14994 whole entry, looked up): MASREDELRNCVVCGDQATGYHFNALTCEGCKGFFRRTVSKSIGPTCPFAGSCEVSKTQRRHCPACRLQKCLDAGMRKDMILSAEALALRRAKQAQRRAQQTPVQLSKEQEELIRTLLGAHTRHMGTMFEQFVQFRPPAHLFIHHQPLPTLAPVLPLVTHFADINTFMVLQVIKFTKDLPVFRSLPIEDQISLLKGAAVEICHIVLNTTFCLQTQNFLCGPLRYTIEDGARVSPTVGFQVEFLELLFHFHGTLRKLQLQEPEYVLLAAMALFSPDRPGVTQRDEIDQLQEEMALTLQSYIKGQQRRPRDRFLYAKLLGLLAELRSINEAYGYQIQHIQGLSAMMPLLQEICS
Outline: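 CITCO-stimulated (50 nM final) HepG2 cells stably transfected with hCAR and CYP2B6-2.2kb luciferase were exposed to compounds at 15 concentrations for 24 h at 37 C/5% CO2. A luciferase reagent was added and luminescence recorded after 30 min.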

[6] = target: Nuclear receptor subfamily 1 group I member 3 (Homo sapiens) (UniProt Q14994); test: qHTS assay to identify small molecule agonists of the constitutive androstane receptor (CAR) signaling pathway (AID 1224839); note: nearly all actives have a fitted effect of over 15% in size; note: potency is the fitted concentration of half-maximal effect
Outline: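 HepG2 cells stably co-transfected with hCAR and a CYP2B6-2.2kb luciferase reporter; compounds at 15 concentrations with 0.75 uM PK11195 present. After 24 hr at 37 C, luciferase read by ONE-Glo luminescence.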

[7] = qHTS assay to identify small molecule antagonists of the estrogen related receptor signaling pathway with the pleiotropic PPARgamma coactivator (PGC) from Tox21 10K library - cell viability counter screen (AID 1224840; active = well fitted cell-killing curve with a large enough effect in the repeat runs, not every such curve was filed as active; note: nearly all actives have a fitted effect of over 40% in size; note: potency is the fitted concentration of half-maximal effect)
Outline: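 Viability counter screen, PGC/ERR cells: 17.5 h compound exposure at 37 C, CellTiter-Fluor fluorescence endpoint.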

[8] = qHTS assay to identify small molecule antagonists of the estrogen related receptor signaling pathway with the pleiotropic PPARgamma coactivator (PGC) from Tox21 10K library (AID 1224841; call rule not given here; note: actives are mostly falling curves and most rising ones were filed inactive; nearly all actives have a fitted effect of over 50% in size; note: potency is the fitted concentration of half-maximal effect)
Outline: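 In the PGC/ERR line, DMSO solutions of test chemicals are pin-delivered to 2,000 cells/well six hours after dispensing. Following eighteen hours' incubation, One-Glo reagent is added and luminescence recorded.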

[9] = target: Thyrotropin receptor (Homo sapiens) (UniProt P16473); test: qHTS assay to identify small molecule agonists of the thyroid stimulating hormone receptor (TSHR) signaling pathway (AID 1224843; calls by dose curve; note: nearly all actives have a fitted effect of over 45% in size; note: potency is the fitted concentration of half-maximal effect)
Sequence of Thyrotropin receptor (Homo sapiens) (P16473 whole entry, looked up): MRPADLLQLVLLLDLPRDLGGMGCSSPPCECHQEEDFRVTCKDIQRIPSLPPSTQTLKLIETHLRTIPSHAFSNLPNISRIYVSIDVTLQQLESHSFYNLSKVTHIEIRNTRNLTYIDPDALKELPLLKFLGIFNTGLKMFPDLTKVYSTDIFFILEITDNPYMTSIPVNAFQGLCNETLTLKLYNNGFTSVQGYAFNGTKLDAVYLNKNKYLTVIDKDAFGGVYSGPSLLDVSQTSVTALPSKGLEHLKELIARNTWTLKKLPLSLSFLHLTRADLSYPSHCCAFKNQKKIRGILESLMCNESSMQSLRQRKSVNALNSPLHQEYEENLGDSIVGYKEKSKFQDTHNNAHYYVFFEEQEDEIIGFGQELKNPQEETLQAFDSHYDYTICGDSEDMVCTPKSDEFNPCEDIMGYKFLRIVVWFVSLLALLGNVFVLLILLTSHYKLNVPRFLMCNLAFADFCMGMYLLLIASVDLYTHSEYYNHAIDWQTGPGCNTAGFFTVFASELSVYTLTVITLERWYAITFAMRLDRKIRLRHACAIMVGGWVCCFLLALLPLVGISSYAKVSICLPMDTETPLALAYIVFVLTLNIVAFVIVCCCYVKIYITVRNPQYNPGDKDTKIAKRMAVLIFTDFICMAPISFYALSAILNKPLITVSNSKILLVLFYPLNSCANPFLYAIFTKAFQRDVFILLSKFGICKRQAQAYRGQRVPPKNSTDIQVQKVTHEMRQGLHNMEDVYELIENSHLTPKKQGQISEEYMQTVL
Outline: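 Agonist activity read as cAMP rise via d2/cryptate HTRF competition, 1 h room-temperature detection, in HEK293 cells expressing TSHR. Fifteen-point titrations, each run in triplicate, with a 30 min room-temperature incubation beforehand.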

[10] = qHTS assay to identify small molecule agonists of the estrogen related receptor signaling pathway with the pleiotropic PPARgamma coactivator (PGC) from Tox21 10K library (AID 1224842); note: nearly all actives have a fitted effect of over 15% in size
Outline: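 Luminescence from One-Glo (30 min, room temperature) measured after PGC/ERR cells had 18 h at 37 C with pinned compound (23 nL in DMSO). Cells had been seeded at 2,000 per well and pre-incubated 6 h.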

| Structure (SMILES) | Potency [1] | Potency [2] | Potency [3] | Potency [4] | Potency [5] | Potency [6] | Potency [7] | Potency [8] | Potency [9] | Potency [10] |
| --- | --- | --- | --- | --- | --- | --- | --- | --- | --- | --- |
| CCC(C)(c1ccc(O)cc1)c1ccc(O)cc1 | 68.5 µM (active) | inactive | inactive | inactive | inactive | 4.85 µM (active) and 3.06 µM (active) | inactive | 48.5 µM (active) | inactive |  |
| CCC(=O)O[C@H]1CC[C@H]2[C@@H]3CCC4=CC(=O)CC[C@]4(C)[C@H]3CC[C@]12C | inactive | inactive | inactive | inactive | inactive | inactive | inactive |  | inactive |  |
| c1ccc(N=Nc2ccccc2)cc1 | inactive | 18.2 µM (active) and 22.4 µM (active) | inactive | inactive | inactive | inactive | inactive | inactive | inactive |  |
| CC(C)Oc1cc(-n2nc(C(C)(C)C)oc2=O)c(Cl)cc1Cl | inactive | inactive | inactive | inactive | inactive | 60.3 µM (active) and 61.1 µM (active) | inactive |  | inactive |  |
| N#CCCCl | inactive | inactive | inactive | inactive | inactive | inactive | inactive |  | inactive |  |
| C[C@]12CCC(=O)C(O)=C1CC[C@@H]1[C@@H]2CC[C@]2(C)C(=O)CC[C@@H]12 | inactive | inactive | inactive | inactive |  | inactive | inactive | inactive |  |  |
| CC(C)=CC1C(C(=O)OCc2coc(Cc3ccccc3)c2)C1(C)C (centres undefined) | inactive | inactive | inactive | inactive |  | 34.4 µM (active) and 27.3 µM (active) | inactive |  |  |  |
| Nc1cccnc1 | inactive | inactive | inactive | inactive | inactive | inactive | inactive |  | inactive |  |
| O=c1oc2ccccc2c(O)c1C(CC(O)c1ccc(-c2ccc(Br)cc2)cc1)c1ccccc1 (centres undefined) | inactive | inactive | inactive | inactive |  | inactive | inactive |  |  |  |
| Oc1c(Cl)c(Cl)c(Cl)c(Cl)c1Cl | inactive | 34.9 µM (active) and inactive | inactive | inactive | inactive | 21.2 µM (active) and 15.4 µM (active) | inactive |  | inactive |  |
| O=C(NC(=O)c1c(F)cccc1F)Nc1ccc(Cl)cc1 | inactive | inactive | inactive | inactive | inactive | inactive and 1.22 µM (active) | inactive |  | inactive |  |
| O=[N+]([O-])c1cccc2ccccc12 | inactive | inactive | inactive | inactive | inactive | inactive | inactive | inactive | inactive |  |
| CN(C)C(=O)Nc1ccc(Cl)cc1 | inactive | inactive | inactive | inactive | inactive | inactive | inactive |  | inactive |  |
| CCOC(=O)C(C)OC(=O)c1cc(Oc2ccc(C(F)(F)F)cc2Cl)ccc1[N+](=O)[O-] (centres undefined) | inactive | inactive | inactive | inactive | inactive | 54.2 µM (active) and inactive | inactive | 24.2 µM (active) |  |  |
| COC(=O)c1sccc1S(=O)(=O)NC(=O)Nc1nc(C)nc(OC)n1 | inactive | inactive | inactive | inactive | inactive | inactive | inactive |  | inactive |  |
| Nc1ccncc1 | inactive | inactive | inactive | inactive | inactive | inactive | inactive |  | inactive |  |
| CCCCCCCCC(=O)NCc1ccc(O)c(OC)c1 | inactive | inactive | inactive | inactive | inactive | inactive | inactive |  | inactive |  |
| C#C[C@]1(O)CC[C@H]2[C@@H]3CCC4=CC(=O)CC[C@]4(C)[C@H]3CC[C@@]21C | inactive | inactive | inactive | inactive | inactive | inactive | inactive |  | inactive |  |
| CCCCOCCOP(=O)(OCCOCCCC)OCCOCCCC | inactive | inactive | inactive | inactive | inactive | inactive | inactive |  |  |  |
| C=C(C)[C@H]1Cc2c(ccc3c2O[C@@H]2COc4cc(OC)c(OC)cc4[C@@H]2C3=O)O1 | 8.75 µM (active) and 8.63 µM (active) and 376 nM (active) | inactive | 875 nM (active) and 1.54 µM (active) and 668 nM (active) | 1.96 µM (active) and 770 nM (active) and 531 nM (active) | 3.48 µM (active) and 19.3 µM (active) and 3.35 µM (active) | inactive | inactive | 34.8 nM (active) and 4.9 nM (active) | 24.7 µM (active) and 17.2 µM (active) and 26.6 µM (active) |  |
| NCc1cccnc1 | inactive | inactive | inactive | inactive | inactive | inactive | inactive | inactive | inactive |  |
| CC(C)(C)c1ccccc1O | inactive | inactive | inactive | inactive | inactive | inactive | inactive |  |  |  |

| Structure (SMILES) | Potency [1] | Potency [2] | Potency [3] | Potency [4] | Potency [5] | Potency [6] | Potency [7] | Potency [8] | Potency [9] | Potency [10] |
| --- | --- | --- | --- | --- | --- | --- | --- | --- | --- | --- |
| Nc1c(Cl)cc([N+](=O)[O-])cc1Cl | inactive | inactive | inactive | inactive | inactive | inactive | inactive | 48.9 µM (active) and 27.3 µM (active) |  |  |
| O=P(O)(O)CCCl | inactive | inactive | inactive | inactive | inactive | inactive | inactive |  | inactive |  |
| CC1(C)C(C=C(Cl)Cl)C1C(=O)OC(C#N)c1cccc(Oc2ccccc2)c1 (centres undefined) | inactive | inactive | inactive | inactive | inactive |  | inactive |  | inactive |  |
| Nc1ccc(Cl)c(Cl)c1 | inactive | inactive | inactive | inactive | inactive | inactive | inactive | inactive | inactive |  |
| COc1ccc(C=O)cc1 | inactive | inactive | inactive | inactive | inactive | inactive | inactive |  | inactive |  |
| COP(=S)(OC)Oc1cc(Cl)c(Cl)cc1Cl | inactive | inactive | inactive | inactive | inactive | 54.1 µM (active) | inactive |  | inactive |  |
| CC(C)(OOC(C)(C)c1ccccc1)c1ccccc1 | inactive | inactive | inactive | inactive | inactive | 24 µM (active) and 8.63 µM (active) | inactive | inactive | inactive | inactive |
| CNC(=O)Oc1cccc2c1OC(C)(C)O2 | inactive | inactive | inactive | inactive | inactive | inactive | inactive |  | inactive |  |
| Oc1ccc(-c2ccccc2)cc1 | inactive | 39.4 µM (active) and 39.9 µM (active) | inactive | inactive | inactive | 53.8 µM (active) and 54.5 µM (active) | inactive | inactive | inactive |  |
| Cc1c(COC(=O)[C@@H]2[C@H](/C=C(\Cl)C(F)(F)F)C2(C)C)cccc1-c1ccccc1 | inactive | inactive | inactive | inactive |  | inactive | inactive |  |  |  |
| CCC(C)c1ccc(O)cc1 (centres undefined) | inactive | 71.6 µM (active) | inactive | inactive | inactive | inactive | inactive | inactive |  |  |
| NNC(N)=S | 22.5 µM (active) | inactive | inactive | 63.5 µM (active) | 63.5 µM (active) | inactive | inactive | 31.8 µM (active) and inactive | inactive |  |
| CC(O)CCO (centres undefined) | inactive | inactive | inactive | inactive | inactive | inactive | inactive |  | inactive |  |
| CC(C)C(=O)OCC(C)(C)C(OC(=O)C(C)C)C(C)C (centres undefined) | inactive | inactive | inactive | inactive | inactive | inactive | inactive | inactive | inactive |  |
| CCOc1cc(Oc2ccc(C(F)(F)F)cc2Cl)ccc1[N+](=O)[O-] | inactive | inactive | inactive | inactive | inactive | inactive | inactive | 55.1 µM (active) and inactive |  |  |
| O=[N+]([O-])c1ccc(O)c([N+](=O)[O-])c1 | 27.4 µM (active) and 27.3 µM (active) | inactive | 30.8 µM (active) | 30.8 µM (active) | inactive | inactive | 30.8 µM (active) and 27.3 µM (active) | 30.8 µM (active) and 21.7 µM (active) | inactive |  |
| C1=Cc2cccc3cccc1c23 | inactive | inactive | inactive | inactive |  |  | inactive | 190 nM (active) and inactive | inactive |  |
| Nc1ccc(-c2ccccc2)cc1 | 8.87 µM (active) and inactive | 57.9 µM (active) and 63.3 µM (active) | inactive | inactive |  | 30.6 µM (active) | inactive |  | inactive |  |
| CCOc1cc(C=O)ccc1O | inactive | inactive | inactive | inactive |  | inactive | inactive |  | inactive |  |
| CCCCC(CC)COC(=O)Cl (centres undefined) | inactive | inactive | inactive | inactive |  | inactive | inactive | inactive | inactive | inactive |
| c1nc[nH]n1 | inactive | inactive | inactive | inactive |  | inactive | inactive | inactive | inactive |  |
